Compound activity from PubChem.
TRHR ag – qHTS for Small Molecule Agonists and Allosteric Enhancers of Human TRH Receptor: Primary Screen for Agonists; activation, % at 2 µM; AID 493084, 2011; TRHR cells, calcium flux fluo-8, FDSS agonist mode; 360,000 tested, 0.18% active; in the data active = activation above about 30%; note: 0% is about no effect
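Fluo-8-loaded TRHR cells; 10 s baseline, compound added, kinetic Ca2+ fluorescence read 1/s, agonist mode.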
GLP1R inv ag – qHTS of GLP-1 Receptor Inverse Agonists (Inhibition Mode); Potency, µM (top dose mostly 38.3 µM), inactives show at the highest dose activity change, negative = inhibition, hits mostly inhibitors; HEK293 GLP-1R CRE-luciferase, luminescence, 24 h; GLP-1R form is constitutively active; 410,000 tested, 1.6% active; AID 624417, 2012; note: potency is the fitted concentration of half-maximal effect; % is set by controls: 0 for no effect and ±100 for the full control effect; nearly all actives have a fitted effect of over 55% in size
Target sequence (P43220 whole entry, looked up): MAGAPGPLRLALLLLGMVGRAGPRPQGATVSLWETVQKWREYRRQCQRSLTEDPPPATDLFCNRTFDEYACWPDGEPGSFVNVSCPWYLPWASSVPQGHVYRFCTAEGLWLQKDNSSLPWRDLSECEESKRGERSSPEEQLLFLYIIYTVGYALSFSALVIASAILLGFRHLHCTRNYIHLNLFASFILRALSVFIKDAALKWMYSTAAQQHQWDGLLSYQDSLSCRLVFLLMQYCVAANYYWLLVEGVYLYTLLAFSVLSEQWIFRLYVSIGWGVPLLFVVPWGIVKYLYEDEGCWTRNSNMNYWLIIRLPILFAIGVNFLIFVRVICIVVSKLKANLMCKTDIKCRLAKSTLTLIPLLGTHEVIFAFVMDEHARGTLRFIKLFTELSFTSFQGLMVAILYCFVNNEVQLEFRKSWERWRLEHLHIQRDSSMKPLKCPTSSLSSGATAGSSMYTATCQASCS
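qHTS in 1536-well format: reporter HEK293 cells expressing constitutive GLP-1R activity in DMEM + 10% Nu serum, 24 hr with compounds at 37 deg C, luminescence read after 12 min with detection reagent.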
PTHR1 agonist – qHTS for PTHR1 Agonists: Primary Screen; Parathyroid hormone/parathyroid hormone-related peptide receptor (Homo sapiens), Q03431; HEK293 GP2 PTHR1 cells, GloSensor cAMP luminescence, 1 h; Potency, µM (highest dose often 115 µM), for inactives: at the highest dose activation, most hits filed as activators; 410,000 tested, 0.075% active; AID 743266, 2014; note: potency is the fitted concentration of half-maximal effect; nearly all actives have a fitted effect of over 55% in size
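HEK-293-derived GP2 cells expressing PTHR1 and a GloSensor cAMP reporter, 3,000/well, plated overnight, given luciferin plus IBMX (each 0.5 mM as added) for 1 h at 37 °C, then compound for 1 h at 37 °C. Luminescence was read after 15 min at room temperature.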
GLP-1R agonist – qHTS of GLP-1 Receptor Agonists | HEK293 GLP-1R CRE-luciferase, luminescence, 4-6 h; cells express a hypersensitive GLP-1R form | Potency, µM (top dose mostly 45.6 µM), for the others: top-dose activation, most hits filed as activators | 380,000 tested, 0.007% active; note: potency is the fitted concentration of half-maximal effect; % of control where 0% means no effect
TRHR PAM – qHTS for Small Molecule Agonists and Allosteric Enhancers of Human TRH Receptor: Primary Screen for Enhancers | TRHR cells, fluo-8 calcium fluorescence, EC20 TRH enhancement | 360,000 tested, 0.66% active | Thyrotropin-releasing hormone receptor (Homo sapiens), P34981 | enhancement, % at 2 µM; in the data active = enhancement above about 30%; note: 0% is about no effect
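Enhancer read-out: after compound pinning and an initial kinetic agonist-mode read, an EC20 of TRH (10 nM final) was injected and fluo-8 calcium signal (Ex 480/Em 530) followed at 1 s/cycle for 100 cycles in TRHR-expressing cells.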
HEK293 tox – qHTS of GLP-1 Receptor Inverse Agonists: Cytotox Screen; HEK293 cAMP-luciferase reporter cells, luminescence, 24 h; AID 624418, 2012; 410,000 tested, 0.13% active; Potency, µM (titrated, usually from 38.3 µM), without a hit: at the top dose activity change, negative = inhibition, most hits filed as inhibitors;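 note: loss of luciferase light is scored as toxicity; potency is the fitted concentration of half-maximal effect; % is set by controls: 0 for no effect and ±100 for the full control effect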
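Cells in DMEM/10% Nu serum/1% pen-strep, 1536-well format. Pre-incubated 12 h, dosed with 23 nL compound, incubated a further 24 h. Luciferase detection, 12 min at room temp, luminescence.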
An asterisk follows results filed as active; i = inactive; ? = inconclusive; nt = no result given; [ ] = dose if it differs, or a comment. Hits are enriched below; roughly 2.4% of the tested compounds scored in any of these assays. Unless noted, calls come from the whole dose curve; as a rule, active = well fitted curve in the direction sought with a large enough effect; inconclusive = small, poorly fitted or top-dose-only effect, or another doubt; inactive = no such curve, though single readings can be large; an effect the other way counts as inactive or inconclusive.

SMILES	TRHR ag	GLP1R inv ag	PTHR1 agonist	GLP-1R agonist	TRHR PAM	HEK293 tox
CCCCn1c(O)c(/C=C2\C=NN=C2c2ccccc2)sc1=S	2	0%	i	-9%	3	8%
Cc1cccc(CCNC(=O)C2CCN(S(=O)(=O)c3cccc4cccnc34)CC2)c1	-1	-2%	-12%	6%	14	-2%
CC1CC(Nc2ccccc2)c2ccccc2N1C(=O)c1ccncc1 (stereo not given)	0	?	-10%	0%	31*	17%
Cc1ccc(S(=O)(=O)NC2CC(=O)N(c3ccc4c(c3)OCCO4)C2)cc1 (stereo not given)	0	-1%	i	-7%	3	16%
CCCCn1c(N)c(N(CC)C(=O)c2cc(CC)c(C)s2)c(=O)[nH]c1=O	0	10%	-2%	-6%	-5	4%
Cc1ccc(CNC(=O)C(=O)NCC2OCCN2S(=O)(=O)c2ccc(Br)cc2)cc1 (stereo not given)	1	-73%	i	-9%	31*	12%
Cc1cccc(C)c1NC(=S)N(CCN1CCCCCC1)Cc1ccco1	0	10µM*	-18%	0%	0	-17%
COc1ccccc1CNC(=O)COC(=O)c1ccc(S(=O)(=O)N2CCCCC2)cc1	nt	13%	i	13%	nt	14%
Clc1ccc(CN2C3=NCCCN3c3ccccc32)c(Cl)c1	1	8.9µM*	-10%	3%	-16	-29%
C=C1C(C(=O)Nc2ccc(OC)cc2)C1C(=O)Nc1ccc(OC)cc1 (stereo not given)	0	-10%	-21%	5%	-4	0%
Cc1nnc2sc(SCc3ccccc3)nn2c1=O	0	nt	nt	nt	34*	nt
CN(C)c1ccc(C2CNC(c3ccc(Cl)c([N+](=O)[O-])c3)c3[nH]c4ccccc4c32)cc1 (stereo not given)	0	4.5µM*	i	-2%	-5	15%
Cc1cc([N+](=O)[O-])c2ccccc2c1NS(=O)(=O)c1ccccc1	nt	10µM*	-17%	12%	nt	-4%
O=C(C1CC1)N1CCc2cc(Br)cc(S(=O)(=O)N3CCN(c4cccc(Cl)c4)CC3)c21	0	-17%	i	1%	-1	3%
Cc1ccc(-c2nnc(SCC(=O)NC3CCCc4ccccc43)n2N)cc1 (stereo not given)	0	?	-28%	-3%	2	-20%
Cc1cccc(C)c1N(CC(=O)Nc1cc(Cl)ccc1Oc1ccccc1)S(C)(=O)=O	0	4.5µM*	-20%[57.5 µM]	-4%	0	-16%
COc1ccc(CCNC(=O)c2ccc(Cn3c(=O)c4ccccc4n(Cc4ccccc4Cl)c3=O)cc2)cc1OC	0	1%	-15%	0%	8	0%
Cc1ccccc1CNC(=O)c1cc2cccc3c2n1CC(C)S3 (stereo not given)	1	10µM*	i	nt	4	0%
CCN1C=C(Cc2ccc(OC)cc2)C2=C(C1)C(c1ccc(OC)cc1)C(C#N)=C(N)O2 (stereo not given)	-2	6.3µM*	i	3%	-1	-2%
COc1ccc(CNC(=O)C2CCN(C(=O)c3csc(Nc4ccc(C)cc4)n3)CC2)cc1	-1	7.9µM*	-81%	15%	6	-6%
COc1ccc(C(CNC(=O)c2nn(-c3ccccc3)c(=O)c3ccccc23)N2CCOCC2)cc1 (stereo not given)	0	45%	i	4%	32*	13%
COc1cc(OC)c(C2CC(=O)N3CN(c4ccccc4)CSC3=C2C#N)cc1OC (stereo not given)	0	2%	-8%	11%	-4	-10%
COc1cccc(OC)c1NC(=O)c1ccc(-c2cc(Cl)ccc2Cl)o1	nt	-30%	-41%	-2%	nt	1%
O=C(NCCCN1CCCC1)c1ccc2c(c1)N(Cc1ccccc1F)C(=O)c1ccccc1S2=O (stereo not given)	1	8.9µM*	-27%	0%	8	-1%
Cc1ccc(OCc2nc3ccccc3n2CC(C)C)cc1	0	?	i	nt	1	7%
SMILES	TRHR ag	GLP1R inv ag	PTHR1 agonist	GLP-1R agonist	TRHR PAM	HEK293 tox
NC(=O)C1CCN(CCC(=O)Nc2ccc(Br)cc2)CC1	1	9%	-62%	0%	34*	21%
COc1ccc(C2=Nn3c(nnc3-c3cccnc3)SC2)cc1OC	1	0%	-6%[57.5 µM]	2µM*	8	8%
O=C1CCCC2=C1C(c1ccc(Cl)cc1)C1C(=O)c3ccccc3C1=N2 (stereo not given)	nt	0%	-14%[57.5 µM]	0%	nt	-29%
CCCN(C(=O)c1ccc(OCC(C)C)cc1)c1c(N)n(Cc2ccccc2)c(=O)[nH]c1=O	1	14%	-24%	-6%	-3	-1%
CN(Cc1ccc(F)cc1)C(=O)C(c1ccccc1)c1ccccc1	-1	?	-16%	7%	3	-15%
Cc1ccc(C(=O)O)cc1NCc1ccncc1	1	12%	i	-3%	30*	-2%
Oc1ccc2ccccc2c1N=Nc1ccccn1	0	?	i	?	2	2.5µM*
COC(=O)c1ccc(NC(=O)CSCc2ccccc2)cc1	0	-23%	-8%	26%	-2	7%
O=C(COC(=O)/C=C/c1ccc(Cl)cc1Cl)Nc1ccc2c(c1)OCCO2	0	-11%	-2%	2%	11	8%
O=C(CN(C(=O)Cn1nnc(-c2ccc(F)cc2)n1)c1cnc2ccccc2c1)NCC1CCCO1 (stereo not given)	0	?	-10%	-3%	1	-15%
CN(C)CCCNC(=O)c1ccccn1	1	7%	i	-4%	9	-3%
CCC(C(=O)Nc1cc(F)ccc1F)n1nc(C)c2c(C)n(-c3ccc(C)cc3)nc2c1=O (stereo not given)	0	10µM*	-43%	4%	-1	-8%
Cc1cc(C(=O)COC(=O)C2=COCCO2)c(C)n1-c1cccc(F)c1	0	10µM*	-11%	4%	3	2%
Cc1ccc(S(=O)(=O)N2CCCC2C(=O)Nc2ccc(Br)cc2)cc1 (stereo not given)	1	?	-93%	nt	-7	-10%
CCc1ccc(-c2cc(C)no2)cc1S(=O)(=O)N1CCN(c2ccccc2OC)CC1	0	4.5µM*	i	-1%	-3	-2%
COC(=O)c1cccc(COC(=O)c2cc3ccccc3oc2=O)c1	0	26%	-4%	4%	-4	7%
